Records with an inconclusive call do not appear. Activity calls are given as the source filed them. Unless noted, calls come from the whole dose curve; as a rule, active = well fitted curve in the direction sought with a large enough effect; inconclusive = small, poorly fitted or top-dose-only effect, or another doubt; inactive = no such curve, though single readings can be large; an effect the other way counts as inactive or inconclusive.
Tests used:
[1] = Nrf2 qHTS screen for inhibitors: Validation (AID 493153; active = well fitted inhibition curve with a large enough effect in the main read-out, with a control signal flat, not every such curve was filed as active; note: potency is the fitted concentration of half-maximal effect); settings: Potency: luciferase luminescence; viability change: measured here: cytotoxicity max response
In short: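 Concentration-response on A549 ARE_Fluc reporter cells exposed 18-24 h at 37 C, 5% CO2. Cytotoxicity read first by CellTiter-Fluor fluorescence (Ex 405/Em 525), then Nrf2 inhibition by BugLite luminescence after 15 min.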

[2] = molecular target: Galactokinase (Homo sapiens) (UniProt P51570); assay: qHTS Validation Assay for Inhibitors of Human Galactokinase (GALK) (AID 493189)
Sequence of Galactokinase (Homo sapiens) (P51570 whole entry, looked up): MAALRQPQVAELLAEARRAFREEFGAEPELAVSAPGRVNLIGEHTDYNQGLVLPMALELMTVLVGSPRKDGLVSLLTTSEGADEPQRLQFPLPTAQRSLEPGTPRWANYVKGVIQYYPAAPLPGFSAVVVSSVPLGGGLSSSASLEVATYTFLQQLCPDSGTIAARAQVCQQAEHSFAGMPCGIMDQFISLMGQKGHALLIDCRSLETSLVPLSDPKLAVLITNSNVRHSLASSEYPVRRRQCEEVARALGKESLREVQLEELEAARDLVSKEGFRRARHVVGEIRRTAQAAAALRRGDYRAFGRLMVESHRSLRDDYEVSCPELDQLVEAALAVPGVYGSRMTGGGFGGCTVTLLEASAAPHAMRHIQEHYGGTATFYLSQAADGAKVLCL
In short: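 GALK (5 nM) with 35 uM ATP and 100 uM galactose in HEPES pH8.0, MgCl2, NaCl, DTT, BSA; 1 h at room temperature. Residual ATP read by Kinase-Glo Plus luminescence after 10 min.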

[3] = molecular target: Peptidyl-prolyl cis-trans isomerase NIMA-interacting 1 (Homo sapiens) (UniProt Q13526); assay: qHTS Validation Assay to Find Inhibitors of Pin1 (AID 504536; active = well fitted inhibition curve with a large enough effect in the polarisation, with a control signal flat, not every such curve was filed as active; the % refers to the polarisation; note: potency is the fitted concentration of half-maximal effect)
Sequence of Peptidyl-prolyl cis-trans isomerase NIMA-interacting 1 (Homo sapiens) (Q13526 whole entry, looked up): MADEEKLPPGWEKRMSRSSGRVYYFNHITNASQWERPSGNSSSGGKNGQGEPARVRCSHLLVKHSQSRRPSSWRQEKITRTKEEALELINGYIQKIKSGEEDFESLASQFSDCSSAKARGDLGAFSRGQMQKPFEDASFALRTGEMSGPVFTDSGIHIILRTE
In short: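 Fluorescence polarization competition: compounds (titration) displace HiFluor-488-labeled Pin1-1b peptide from Pin1 (0.3 uM final) in pH 7.5 HEPES buffer with DTT, 10 min at room temperature; %Activity normalized to no-enzyme wells, curves fitted.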

[4] = molecular target: Phosphoglycerate kinase, glycosomal (Trypanosoma brucei brucei) (UniProt P07378); assay: qHTS Validation Assay to Find Inhibitors of Phosphoglycerate Kinase (AID 504547)
Sequence of Phosphoglycerate kinase, glycosomal (Trypanosoma brucei brucei) (P07378 whole entry, looked up): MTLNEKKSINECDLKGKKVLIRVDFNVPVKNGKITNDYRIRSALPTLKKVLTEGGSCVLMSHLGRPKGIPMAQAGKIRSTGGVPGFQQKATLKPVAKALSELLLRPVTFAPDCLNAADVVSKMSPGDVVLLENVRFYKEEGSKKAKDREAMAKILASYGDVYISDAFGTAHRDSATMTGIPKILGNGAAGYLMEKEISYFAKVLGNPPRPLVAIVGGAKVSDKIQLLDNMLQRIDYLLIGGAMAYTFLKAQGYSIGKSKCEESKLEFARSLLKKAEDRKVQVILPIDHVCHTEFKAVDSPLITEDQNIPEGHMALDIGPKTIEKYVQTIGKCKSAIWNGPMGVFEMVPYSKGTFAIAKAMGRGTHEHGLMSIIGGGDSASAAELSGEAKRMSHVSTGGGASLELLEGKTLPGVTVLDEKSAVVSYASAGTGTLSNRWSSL
In short: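 Luminescence end-point (Kinase-Glo Plus, 10 min) after a 60 min room-temperature coupled reaction. GAPDH at 100nM final supplies 1,3-BPG to PGK. Buffer: 100mM TEA pH 7.6, 5mM MgCl2, 0.01% Tween-20. Wells lacking PGK served as controls.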

[5] = molecular target: phosphoglycerate mutase (Leishmania major) (UniProt Q4Q090); assay: qHTS Validation Assay to Find Inhibitors of Phosphoglycerate Mutase (AID 504548); settings: Potency: inhibition qHTS;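 note: end-point luminescence from Kinase-GloPlus after the PGAM reaction; series mostly up to about 58 µM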
Sequence of phosphoglycerate mutase (Leishmania major) (Q4Q090 1-553): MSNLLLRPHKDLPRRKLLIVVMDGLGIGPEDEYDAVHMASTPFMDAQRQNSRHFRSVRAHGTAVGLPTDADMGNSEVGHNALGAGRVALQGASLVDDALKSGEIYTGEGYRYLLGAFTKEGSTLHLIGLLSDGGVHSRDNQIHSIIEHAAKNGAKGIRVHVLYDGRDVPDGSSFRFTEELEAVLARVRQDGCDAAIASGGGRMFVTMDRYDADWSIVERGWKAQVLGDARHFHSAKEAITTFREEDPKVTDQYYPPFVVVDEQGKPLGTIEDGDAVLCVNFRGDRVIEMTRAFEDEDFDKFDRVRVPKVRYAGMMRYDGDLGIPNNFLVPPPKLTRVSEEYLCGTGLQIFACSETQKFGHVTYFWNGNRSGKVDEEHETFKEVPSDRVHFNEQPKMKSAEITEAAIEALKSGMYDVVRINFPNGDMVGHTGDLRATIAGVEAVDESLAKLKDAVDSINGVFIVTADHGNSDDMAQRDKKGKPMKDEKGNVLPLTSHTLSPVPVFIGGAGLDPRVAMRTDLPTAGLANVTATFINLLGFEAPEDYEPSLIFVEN
In short: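 L. major PGAM (1.25nM final) was added to substrate buffer and pinned compound, incubated 45 minutes at room temperature, then Kinase-GloPlus added; luminescence read after 10 minutes. Buffer: 100 mM TEA pH 7.6, 5 mM MgCl2, 0.01% Tween-20.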

[6] = molecular target: Ubiquitin carboxyl-terminal hydrolase 1 (Homo sapiens) (UniProt O94782); assay: Inhibitors of USP1/UAF1: Pilot qHTS (AID 504865); note: nearly all actives have a fitted effect of over 35% in size; note: potency is the fitted concentration of half-maximal effect
Sequence of Ubiquitin carboxyl-terminal hydrolase 1 (Homo sapiens) (O94782 whole entry, looked up): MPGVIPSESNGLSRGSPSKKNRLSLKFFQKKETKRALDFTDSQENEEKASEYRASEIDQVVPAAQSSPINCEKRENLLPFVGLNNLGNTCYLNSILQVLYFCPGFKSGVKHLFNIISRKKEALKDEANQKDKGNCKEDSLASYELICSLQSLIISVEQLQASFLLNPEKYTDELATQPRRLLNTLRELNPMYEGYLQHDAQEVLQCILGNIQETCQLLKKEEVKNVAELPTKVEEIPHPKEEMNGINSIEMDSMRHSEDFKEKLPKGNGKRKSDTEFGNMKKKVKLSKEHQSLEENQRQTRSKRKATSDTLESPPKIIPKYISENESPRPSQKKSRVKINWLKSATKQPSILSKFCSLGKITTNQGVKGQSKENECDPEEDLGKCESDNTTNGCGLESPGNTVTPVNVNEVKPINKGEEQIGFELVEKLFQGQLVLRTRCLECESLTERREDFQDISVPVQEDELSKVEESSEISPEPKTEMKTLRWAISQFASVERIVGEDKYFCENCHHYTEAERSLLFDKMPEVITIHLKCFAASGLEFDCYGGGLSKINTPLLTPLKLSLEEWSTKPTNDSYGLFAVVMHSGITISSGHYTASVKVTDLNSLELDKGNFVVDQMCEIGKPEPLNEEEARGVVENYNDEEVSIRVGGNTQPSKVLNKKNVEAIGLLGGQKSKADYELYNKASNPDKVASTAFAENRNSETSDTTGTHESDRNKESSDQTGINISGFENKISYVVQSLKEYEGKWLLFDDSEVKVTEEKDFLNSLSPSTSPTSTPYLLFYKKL
In short: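 USP1/UAF1 complex (1nM) preincubated with compound 15 min at room temperature, then Ub-Rho substrate (150nM final) added. Fluorescence read kinetically at 480/540 nm, 6 reads every 60 seconds. Buffer: 50mM HEPES pH 7.8, 0.5mM EDTA, 0.1 mg/ml BSA, 1mM TCEP, 0.01% Tween-20.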

[7] = qHTS for Inhibitors of ATXN expression: Validation of Cytotoxic Assay (AID 588349)
In short: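 Cytotoxicity counter-screen: ATP-based luminescent viability (CellTiter Glo) after 72 hr exposure of HEK293 cells to a compound titration at 37 degrees C.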

[8] = qHTS for Inhibitors of ATXN expression: Validation (AID 588378); note: series mostly up to about 57 µM; nearly all actives have a fitted effect of over 75% in size
In short: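 Luminescence from an ATXN2-FFLuc reporter in HEK293 cells served as read-out after 24 h compound treatment at 37 degrees C; CellTiter-Fluor fluorescence was recorded first to assess viability.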

[9] = qHTS for Inhibitors of Cell Surface uPA Generation: Validation Assay (AID 493164);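 note: RAW 264.7 macrophage cells exposed to compound for 18 h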
In short: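 ATP-Lite luminescence read-out: ATP remains high when uPA activity-dependent LF translocation into the cytoplasm is blocked. RAW 264.7 cells, 18 h compound exposure at 37 C; 7-point titration, 2.45 nM to 38.3 uM final.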

[10] = Validation screen for small molecules that induce DNA re-replication in SW480 colon adenocarcinoma cells (AID 504364)
In short: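 Image-based DNA content read-out: Hoechst stain 40 min, total nuclear fluorescence intensity (ex 405 nm, em 500-530 nm) after 48 h compound exposure of 250 SW480 cells/well at 37 C, 5% CO2, versus DMSO vehicle.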

Nc1ccc(-c2ccc3ccccc3n2)cc1
inactive: Potency [1] | Potency [2] | Potency [3] | Potency [4] | Potency [5] | Potency [6] | Potency [7] | Potency [8]
-6.75%: viability change [1]

NC[C@@H]1O[C@H](c2ccccc2)Cc2c1ccc(O)c2O
-1.5%: viability change [1]
inactive: Potency [1] | outcome [9] | Potency [3] | Potency [5] | Potency [6] | Potency [7] | Potency [8]

CCCCC[C@H](CC(=O)NO)C(=O)N[C@H](C(=O)N1CCC[C@H]1CO)C(C)C
2.77%: viability change [1]
inactive: Potency [10] | Potency [3] | Potency [5] | Potency [6]
active: Potency [1] 16.4 µM

NCCS(=O)O
6.69%: viability change [1]
inactive: Potency [1] | Potency [2] | Potency [3] | Potency [5] | Potency [6] | Potency [7] | Potency [8]

NCCCNCCCCNCCCN
inactive: Potency [1] | Potency [2] | Potency [10] | Potency [3] | Potency [4] | Potency [5] | Potency [6] | Potency [7] | Potency [8]
-11.3%: viability change [1]

COc1ccc(-c2ccc(N)[n+](CCCC(=O)O)n2)cc1
inactive: outcome [9] | Potency [2] | Potency [10] | Potency [4] | Potency [5] | Potency [6] | Potency [7] | Potency [8]

O=C1NC(=O)c2cc(Nc3ccccc3)c(Nc3ccccc3)cc21
inactive: outcome [9] | Potency [2] | Potency [10] | Potency [3] | Potency [4] | Potency [5] | Potency [7]

CCCCCCN(CCCCCC)C(=O)Cc1c(-c2ccc(F)cc2)[nH]c2ccccc12
inactive: outcome [9] | Potency [2] | Potency [3] | Potency [4] | Potency [5] | Potency [7] | Potency [8]

CC(C)(C)c1cc(/C=C(\C#N)C(N)=S)cc(C(C)(C)C)c1O
inactive: outcome [9] | Potency [2] | Potency [10] | Potency [4] | Potency [5]

[N-]=[N+]=Nc1ccc(C(=O)CSC[C@H](NC(=O)CC[C@H](N)C(=O)O)C(=O)NCC(=O)O)cc1
active: Potency [3] 23.9 µM | Potency [6] 35.5 µM
inactive: outcome [9] | Potency [2] | Potency [10] | Potency [5] | Potency [7] | Potency [8]

NC(N)=NC(N)=Nc1cccc(Cl)c1
inactive: outcome [9] | Potency [2] | Potency [10] | Potency [3] | Potency [4] | Potency [5] | Potency [6] | Potency [7] | Potency [8]

C[C@@]1(C2CCCC2)Cc2cc(OCC(=O)O)c(Cl)c(Cl)c2C1=O
inactive: outcome [9] | Potency [2] | Potency [10] | Potency [3] | Potency [4] | Potency [5] | Potency [6] | Potency [8]

CCCC(=O)NCCc1c2n(c3ccc(OC)cc13)CCCc1ccccc1-2
inactive: outcome [9] | Potency [2] | Potency [3] | Potency [4] | Potency [5]

COc1ccc2c(c1)c(CC(=O)O)c(C)n2Cc1ccc(Cl)cc1
inactive: outcome [9] | Potency [2] | Potency [10] | Potency [3] | Potency [4] | Potency [5] | Potency [6] | Potency [7] | Potency [8]

Nc1nc2c(cnn2CCc2ccccc2)c2nc(-c3ccco3)nn12
inactive: Potency [1] | Potency [3] | Potency [4] | Potency [5] | Potency [6] | Potency [8]
-1.96%: viability change [1]

CNCCNS(=O)(=O)c1cccc2cnccc12
inactive: outcome [9] | Potency [2] | Potency [10] | Potency [3] | Potency [5] | Potency [6] | Potency [7]

CC(C)NC[C@H](O)COc1cccc2ccccc12
-4.73%: viability change [1]
inactive: Potency [1] | Potency [3] | Potency [6] | Potency [7]
